Results on 18 molecules are retold here after PubChem BioAssay (EPA / NIEHS).

A short description of test [1]: ACEA_ER_AUC_viability: ACEA Biosciences xCELLigence Real-Time Cell Analysis on Estrogen Receptor Agonism for Viability (AID 2283782).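 Note: hit means loss of impedance signal meaning reduced cell growth or viability.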 The method in brief:
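Read-out: real-time electrical impedance (RT-CES) area under curve, loss of signal taken as reduced viability, normalized to DMSO baseline. T-47D cells, charcoal-stripped serum medium, compounds up to 100 uM final, continuous exposure, 80 h.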

Test [2] concerns the target AR (gene 367) (UniProt P10275). The test is described as follows: ACEA_AR_agonist_80hr: ACEA Biosciences xCELLigence Real-Time Cell Analysis on Androgen Receptor Agonism for Proliferation (AID 2283783).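 Note: hits increase impedance growth signal above DMSO baseline.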 Summed up: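 Impedance (RT-CES) growth signal at 80 h post-dose; 22Rv1 cells, 8-pt 1:4 series, top 100 uM final, DMSO ≤0.5%; duplicate plates; gain-of-signal fit relative to DMSO baseline.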

Test [3] concerns the target AR (gene 367) (UniProt P10275). The experiment in a line: ACEA_AR_antagonist_80hr: ACEA Biosciences xCELLigence Real-Time Cell Analysis on Androgen Receptor Antagonism for Proliferation (AID 2283787).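 Note: 22Rv1 human prostate cancer cells with growth followed by electrical impedance; hits lower the impedance growth signal relative to DMSO.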 The method in brief: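 Measures real-time proliferation of 22Rv1 prostate cancer cells by electrode impedance at 80 hours after dosing. Test articles ran at eight concentrations (1:4 steps, top 100 uM final) in biological duplicate.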

The subject of test [4] is frog Estrogen Receptor (ESR1), gene 398734. The test is described as follows: ATG_frER1_XSP1: Attagene TRANS-FACTORIAL Multi-Species (XSP1) HepG2 Assay for frog Estrogen Receptor (ESR1) (AID 2283777). The method in brief: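 Transient MRTU transfection, HepG2 (human liver); 24 h dosing, 3 nM 6α-fluorotestosterone co-added; RNA → RT-PCR → 6-FAM labeling → CE; upward activity vs DMSO.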

In test [5] the test system is turtle Androgen Receptor (AR), gene 101947425. The test is described as follows: ATG_trAR_XSP1: Attagene TRANS-FACTORIAL Multi-Species (XSP1) HepG2 Assay for turtle Androgen Receptor (AR) (AID 2283786). Summed up:
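Partial androgen stimulation is provided by 3 nM 6-alpha-fluorotestosterone in a multi-species trans-factorial panel expressing a turtle AR–GAL4 fusion in HepG2. After 24 h, reporter mRNA is measured by RT-PCR and capillary electrophoresis and fitted upward against DMSO.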

Inconclusive results are not listed. Some compounds were tested as several samples or in several runs, with calls that do not always agree. Activity calls are given as the source filed them. Rule for the calls: active = hit-call score of the fitted dose curve at least 0.9, where 1 is the maximum; inconclusive = response in the unintended direction; inactive = score below 0.9.

AR (gene 367), sequence (P10275 whole entry, looked up): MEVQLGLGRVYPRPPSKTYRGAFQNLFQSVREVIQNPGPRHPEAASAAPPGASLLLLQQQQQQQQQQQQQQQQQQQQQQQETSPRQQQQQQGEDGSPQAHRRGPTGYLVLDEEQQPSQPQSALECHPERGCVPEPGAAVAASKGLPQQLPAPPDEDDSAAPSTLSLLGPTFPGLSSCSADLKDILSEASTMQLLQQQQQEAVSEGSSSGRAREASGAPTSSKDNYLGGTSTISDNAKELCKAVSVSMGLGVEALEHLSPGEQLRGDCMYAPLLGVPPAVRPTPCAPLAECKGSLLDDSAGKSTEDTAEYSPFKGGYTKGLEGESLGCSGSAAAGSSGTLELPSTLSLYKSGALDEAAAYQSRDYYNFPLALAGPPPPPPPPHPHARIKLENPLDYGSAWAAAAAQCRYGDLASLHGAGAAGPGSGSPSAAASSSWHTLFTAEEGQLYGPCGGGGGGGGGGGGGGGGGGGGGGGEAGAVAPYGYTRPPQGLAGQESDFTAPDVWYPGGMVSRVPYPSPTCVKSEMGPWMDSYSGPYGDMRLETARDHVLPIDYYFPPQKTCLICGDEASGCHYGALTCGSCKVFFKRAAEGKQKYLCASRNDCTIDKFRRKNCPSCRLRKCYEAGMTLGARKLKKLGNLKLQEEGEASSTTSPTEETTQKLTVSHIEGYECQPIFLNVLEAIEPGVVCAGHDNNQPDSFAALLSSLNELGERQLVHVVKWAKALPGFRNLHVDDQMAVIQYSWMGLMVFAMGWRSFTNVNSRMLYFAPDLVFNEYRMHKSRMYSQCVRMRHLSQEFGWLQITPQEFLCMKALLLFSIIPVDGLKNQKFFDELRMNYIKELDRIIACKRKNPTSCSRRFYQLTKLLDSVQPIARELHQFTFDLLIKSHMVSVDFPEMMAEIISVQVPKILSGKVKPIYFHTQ

With `C[C@H]1[C@H](c2ccc(Cl)cc2)SC(=O)N1C(=O)NC1CCCCC1`, the concentration at half-maximal activity (AC50) in test [1] is 79.9 µM (active); with AR (gene 367) [3], 19.1 µM (active). Further, the call with AR (gene 367) [2] was inactive.

As to `O=S(=O)(O)C(F)(F)C(F)(F)C(F)(F)C(F)(F)C(F)(F)C(F)(F)C(F)(F)C(F)(F)F`, the AC50 in test [4] is 84 µM (active); in test [1] it was 80 µM (active); in test [5] it was 130 µM (active). Besides, the call in test [1] was inactive.

On to `O=C(Nc1ccccc1)Nc1cnns1`, for which, in test [1], the outcome was inactive.

Regarding `CNC(=O)Oc1cccc(N=CN(C)C)c1`, the half-maximal activity concentration (AC50) in test [1] was 50.5 µM (active).

For `O=C(O)COc1ccc(Cl)cc1Cl`, the molecule was called inactive in test [1].

With `CC(C)(C)C(O)C(Oc1ccc(Cl)cc1)n1cncn1` (configuration not stated), the result in test [1] was inactive.

Turning to `CCC(C)(C)C(=O)OC1=C(c2ccc(Cl)cc2Cl)C(=O)OC12CCCCC2`, the AC50 in test [1] was 12.3 µM (active). For the same molecule, the outcome with AR (gene 367) [3] was inactive.

For the molecule `CC(C)OC(=O)Nc1cccc(Cl)c1`, in test [1], the AC50 was 79.6 µM (active).

With `CC1(c2ccc(Oc3ccccc3)cc2)OC(=O)N(Nc2ccccc2)C1=O` (configuration not stated), the concentration at half-maximal activity (AC50) in test [1] is 45.8 µM (active).

For the molecule `COP(=S)(OC)Oc1ccc([N+](=O)[O-])cc1`, in test [1], the result was inactive.

Take `O=C1c2ccccc2C(=O)N1SC(Cl)(Cl)Cl`: in test [1], the molecule was called inactive.

On to `O=C(O)CCCOc1ccc(Cl)cc1Cl`, for which the result (in test [1]; in the test with AR (gene 367) [3]) was inactive.

As for `Cc1[nH]c(=O)n(C(C)(C)C)c(=O)c1Cl`, the molecule was classed as inactive (in test [1]; with AR (gene 367) [3]).

For `ClC1C(Cl)C(Cl)C(Cl)C(Cl)C1Cl` (configuration not stated), in test [1], the AC50 is 60.1 µM (active) and the outcome was inactive.

Turning to `CCN(CC)C(=O)SCc1ccc(Cl)cc1`, in test [1], the AC50 was 75.9 µM (active).

With `Clc1ccccc1-c1nnc(-c2ccccc2Cl)nn1`, the outcome in test [1] was inactive.

As to `CCC(C)(NC(=O)c1cc(Cl)c(C)c(Cl)c1)C(=O)CCl` (configuration not stated), the half-maximal activity concentration (AC50) in test [1] is 9.16 µM (active).

With `O=C(O)C(F)(F)C(F)(F)C(F)(F)C(F)(F)C(F)(F)C(F)(F)C(F)(F)F`, the call in test [1] was inactive.
